Screening results as filed in PubChem BioAssay.
This is a sample that favours compounds with a hit; in the whole collection about 2.9% have one here.
Fam108B counter: blocks mouse Fam108B hydrolase in RBBP9 counter-screen; recombinant Fam108B, FP-Rh probe fluorescence polarization; inhibition, % at 9.51 µM; 300,000 compounds, 0.33% hits;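 active = inhibition above the screen mean inhibition plus 3 SD, computed separately per campaign, cut at about 18% in these data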;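 note: inhibitors lower polarization as less probe binds the enzyme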
PAFAH1B3 inh: inhibitors of human PAFAH1B3; 340,000 compounds, 0.28% hits; inhibition, % at 3.39 µM; recombinant PAFAH1B3, FP-rhodamine probe, fluorescence polarization;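 active = inhibition above the screen-wide average of all tested compounds plus 3 SD, cut at about 25% in these data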;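 note: 0% = enzyme with DMSO only and 100% = wells lacking PAFAH1B3 protein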
Target sequence (Q15102 whole entry, looked up): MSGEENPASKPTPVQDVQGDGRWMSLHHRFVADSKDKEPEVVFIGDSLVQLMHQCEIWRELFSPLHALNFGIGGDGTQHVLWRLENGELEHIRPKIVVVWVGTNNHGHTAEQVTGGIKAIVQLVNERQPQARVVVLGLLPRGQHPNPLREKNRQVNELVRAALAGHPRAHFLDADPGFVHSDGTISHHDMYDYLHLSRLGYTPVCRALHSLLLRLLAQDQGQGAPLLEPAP
PAFAH2 inh: inhibitors of human PAFAH2 | Q99487 | recombinant PAFAH2, FP-rhodamine activity probe, fluorescence polarization | inhibition, % at 3.39 µM | 340,000 compounds, 0.99% hits;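 active = inhibition above the mean over all tested compounds plus 3 SD, cut at about 30% in these data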;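 note: inhibitors block probe labeling of enzyme so polarization drops; 0% = enzyme with DMSO and 100% = wells lacking PAFAH2 protein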
pPAFAH inh: pPAFAH (human) enzyme inhibition. recombinant pPAFAH, FP-rhodamine probe fluorescence polarization. inhibition, % at 3.39 µM. 330,000 compounds, 1.5% hits;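 active = inhibition above the mean inhibition across the screen plus 3 SD, cut at about 25% in these data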;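 note: inhibitors block binding of the rhodamine activity-based probe so polarization drops; 0% = enzyme with DMSO and 100% = wells lacking pPAFAH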
PAFAH1B2 FP inh: blocks human PAF acetylhydrolase 1b catalytic subunit 2. recombinant PAFAH1B2, FP-rhodamine activity probe, fluorescence polarization. 340,000 compounds, 1.2% hits. AID 492953. P68402. inhibition, % at 3.39 µM;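 active = inhibition above the mean of all tested compounds plus 3 SD, cut at about 24% in these data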;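 note: 0% = enzyme with DMSO and 100% = wells lacking PAFAH1B2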
PME-1 primary: PME-1 (human) inhibition; Q9Y570; recombinant PME-1, FP-Rh probe fluorescence polarization; inhibition, % at 5.9 µM; 320,000 compounds, 0.53% hits; AID 2130;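 active = inhibition above the campaign mean of all compounds plus 3 SD, cut at about 26% in these data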;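 note: competitive labeling of PME-1 active site by serine hydrolase directed probe; 0% = PME-1 with DMSO and 100% = wells lacking PME-1 enzyme; inhibitors block probe labeling so polarization falls and inhibition rises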
Target sequence (Q9Y570 whole entry, looked up): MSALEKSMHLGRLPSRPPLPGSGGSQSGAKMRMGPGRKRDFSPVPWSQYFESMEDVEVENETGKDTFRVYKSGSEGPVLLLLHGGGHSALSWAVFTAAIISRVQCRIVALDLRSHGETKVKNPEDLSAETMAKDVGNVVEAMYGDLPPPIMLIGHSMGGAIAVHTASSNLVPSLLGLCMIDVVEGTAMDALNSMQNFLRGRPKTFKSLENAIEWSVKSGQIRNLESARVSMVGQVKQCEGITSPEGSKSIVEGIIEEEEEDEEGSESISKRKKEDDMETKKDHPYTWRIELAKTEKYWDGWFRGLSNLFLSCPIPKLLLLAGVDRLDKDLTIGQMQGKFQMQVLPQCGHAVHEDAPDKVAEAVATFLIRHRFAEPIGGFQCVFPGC
PAFAH2 confirm: PAFAH2 (human) inhibition, confirmed | shares compounds with PAFAH2 inh | recombinant PAFAH2, FP-rhodamine activity probe, fluorescence polarization | inhibition, % at 3.39 µM | 2,300 compounds, 65% hits | AID 493030;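 active = mean inhibition over three repeats above a set limit taken from the earlier primary screen, cut at about 30% in these data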;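 note: inhibitor blocks binding of rhodamine activity probe so polarization falls; 0% = enzyme with DMSO and 100% = wells lacking PAFAH2 protein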
* marks the source's active call; other numbers are inactive results; · = no result shown; + = active, no number.

SMILES	Fam108B counter	PAFAH1B3 inh	PAFAH2 inh	pPAFAH inh	PAFAH1B2 FP inh	PME-1 primary	PAFAH2 confirm
O=C(COC(=O)/C=C/c1ccco1)NCc1ccco1	2	17	37*	4	11	1	20
CCN(CC)c1ccc(C(=O)OCC(=O)Nc2ccccc2-c2ccccc2)cc1	-3	5	77*	20	-4	8	51*
CC(C)c1ccc(NC2CCCN(C(=O)CC3CCCC3)C2)cc1 (stereo not given)	3	3	6	2	19	-4	·
Cc1ccccc1-c1n[nH]c(=S)n1Cc1ccccc1	-3	-2	5	5	12	-6	·
Cn1nnc2cc(NC(=O)N3CC4(C)CC3CC(C)(C)C4)ccc21 (stereo not given)	-2	3	-2	5	9	-2	·
O=C(OCC(=O)N1CCc2ccccc21)c1ccccc1F	3	2	57*	11	6	10	53*
COc1ccc(Cl)cc1NC(=O)CN1CCN(S(=O)(=O)c2ccc(F)cc2)CC1	-3	-3	-10	0	4	-5	·
CCCCCSc1nnc(-c2ccccc2N)c(=O)[nH]1	3	1	-1	2	8	2	·
Cc1cccc(NC(=O)COC(=O)c2ccc3c(=O)n4c(nc3c2)CCC4)c1	-1	0	2	-6	3	-5	·
NS(=O)(=O)c1cccc(NC(=O)c2ccccc2NS(=O)(=O)c2ccc(F)cc2)c1	0	-1	42*	9	5	2	47*
Cc1ccc(-c2nnn(CC(=O)NCC3COCCO3)n2)o1 (stereo not given)	1	10	4	0	7	-2	·
C[C@H](NC(=O)c1nc[nH]c1C(=O)NC1CCNCC1)C(=O)OCc1ccccc1	·	·	·	4	·	·	·
CN1CCCC(n2nc(Cc3ccc(Cl)cc3)c3ccccc3c2=O)CC1 (stereo not given)	2	-2	-3	3	2	-6	·
COc1ccc(CN2CCCC(C(=O)c3ccc(Cl)cc3)C2)cc1Cn1cccn1 (stereo not given)	-3	7	-4	5	3	-5	·
O=C(CN1CCN(S(=O)(=O)c2ccc(Br)cc2)CC1)N/N=C/c1cccs1	-4	-2	5	5	24	7	·
COc1cc(/C=C/C(=O)OCC(=O)NCCC2=CCCCC2)cc(OC)c1OC	·	-4	33*	13	4	·	10
CC(C)(C)NC(=O)c1cc(-c2ccccc2)n[nH]1	-1	1	0	-3	1	-3	·
CCNc1nc(NCC)nc(SCCOC(=O)Nc2ccccc2)n1	-4	9	4	-8	-2	1	·
COc1ccc(C2c3ccc(O)cc3Oc3ncn4nc(-c5cccnc5)nc4c32)cc1OC (stereo not given)	-11	-4	-6	4	-2	-16	·
CC1CCN(C(=O)COC(=O)c2ccc(N3CCCC3=O)cc2)CC1	·	10	37*	2	7	-1	30*
Cc1cc(=O)[nH]c(N/N=C2/CCCC/C2=C\c2ccccc2)n1	2	6	-1	4	-3	-1	·
Cc1cccc(NC(=O)COC(=O)c2ccc3nc(C)c(C)nc3c2)c1	·	5	71*	-4	1	·	49*
CCCCCCOC(=O)c1ccc(N)cc1	4	-4	68*	12	11	8	61*
COc1ccc(/C=C/C(=O)OCC(=O)NC(C)CCc2ccccc2)cc1OC (stereo not given)	·	2	64*	6	6	·	59*
CS(=O)(=O)N(CCc1ccccc1)CC(=O)N1CCCC1	1	8	8	5	6	1	·
SMILES	Fam108B counter	PAFAH1B3 inh	PAFAH2 inh	pPAFAH inh	PAFAH1B2 FP inh	PME-1 primary	PAFAH2 confirm
CCN1C(=O)[C@H]2[C@@H](c3ccc(SC4CCCCC4)cc3)N3CCCC[C@@]3(C(=O)OC)[C@H]2C1=O	-6	-1	8	2	1	1	·
CC(=O)Nc1ccc(NC(=O)CC(C)n2ccnc2)cc1 (stereo not given)	1	-3	+	3	0	-6	5
CN(C)c1ccc(NC(=O)CSc2nnc(-c3ccco3)c(-c3ccco3)n2)cc1	0	-7	10	18	5	19	·
Nc1ccc(C(=O)OCC(=O)NC(=O)c2ccccc2)cc1[N+](=O)[O-]	0	5	38*	6	-3	3	22
COc1cccc(NC(=O)COC(=O)C2C3CC4OC(=O)C2C4C3)c1 (stereo not given)	-1	11	79*	5	1	-9	68*
O=C(COC(=O)c1cccc(OC(F)F)c1)NC1CCCC1	-1	7	52*	24	0	3	40*
Cc1cc(C(=O)OCC(=O)Nc2cccc(S(N)(=O)=O)c2)c(C)o1	·	4	28	5	4	·	·
O=C(CSc1nnc(CNC(=O)c2ccccc2F)o1)NCCc1ccccc1	0	6	54*	-4	4	3	2
CCCN1CCC(=NNc2ccc(C(=O)O)cc2)CC1	-1	12	35*	3	3	2	3
COc1ccc(OC)c(/C=C/C(=O)OCC(=O)NC2CCCCCCC2)c1	·	5	90*	20	8	11	86*
Nc1nnc(CC(=O)N/N=C\c2ccc(-c3cccc(Cl)c3)o2)s1	-5	12	48*	16	5	-2	19
NS(=O)(=O)c1cccc(NC(=O)COC(=O)c2ccccc2SCC(=O)N2CCCC2)c1	·	17	40*	3	1	·	36*
COc1ccc(C(=O)NCC(=O)OCC(=O)NC23CC4CC(CC(C4)C2)C3)cc1	·	3	58*	5	7	·	44*
COc1ccc(Nc2nnc(SC(C(=O)Nc3cc(C)ccc3C)c3ccccc3)s2)cc1 (stereo not given)	5	3	10	2	-3	0	·
Nc1cc(C(=O)OCC(=O)NCc2ccco2)ccc1Cl	0	0	36*	16	1	4	30*
N#Cc1ccccc1Sc1ccccc1C(=O)OCC(=O)NC12CC3CC(CC(C3)C1)C2	-6	2	50*	3	3	-15	47*
O=c1cc(C(F)(F)F)nc(SCc2cccc3ccccc23)[nH]1	2	3	51*	3	9	-13	31*
NC(=O)C1CC(=O)N(c2ccc(OCC(=O)N3CCCC3)cc2)C1 (stereo not given)	·	6	57*	·	2	·	48*
CCOc1c(Br)cc(C(=O)OCC(=O)N2CCc3ccccc3C2)cc1OC	·	8	13	6	5	-2	·
CC(=O)C1=C(O)C(=O)N(c2ccc(S(N)(=O)=O)cc2)C1c1cccc([N+](=O)[O-])c1 (stereo not given)	1	1	-2	3	3	4	·
